Screening data: PubChem BioAssay, National Center for Advancing Translational Sciences (NCATS)
IP6K1 inhibitor = Primary qHTS assay for small molecule inhibitors of Inositol hexaphosphate kinase 1 (IP6K1); IP6K1 kinase, ADP-Glo luminescence, 2 h; hits give low values; activity change, % (series mostly up to about 58 µM); 0.81% of 140,000 active; AID 1645851, 2021; in the data active = activity change below about -25%
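ADP-Glo luminescence measures ADP made by human IP6K1 during a 2 h RT reaction with ATP/IP6 (mix at 1.3 mM/130 uM); top library doses 57.5 and 19.1 uM final.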
KDM5B inh = Primary screen for KDM5B Histone Demethylases FDH-coupled qHTS; AID 1347165, 2019; 2.6% of 220,000 active; Lysine-specific demethylase 5B (Homo sapiens), Q9UGL1; Potency, µM (titrated, usually from 57.7 µM), most hits filed as inhibitors; KDM5B demethylase, FDH-coupled NADH fluorescence (FDH is formaldehyde dehydrogenase); also: nearly all actives have a fitted effect of over 70% in size
Target sequence (Q9UGL1 whole entry, looked up): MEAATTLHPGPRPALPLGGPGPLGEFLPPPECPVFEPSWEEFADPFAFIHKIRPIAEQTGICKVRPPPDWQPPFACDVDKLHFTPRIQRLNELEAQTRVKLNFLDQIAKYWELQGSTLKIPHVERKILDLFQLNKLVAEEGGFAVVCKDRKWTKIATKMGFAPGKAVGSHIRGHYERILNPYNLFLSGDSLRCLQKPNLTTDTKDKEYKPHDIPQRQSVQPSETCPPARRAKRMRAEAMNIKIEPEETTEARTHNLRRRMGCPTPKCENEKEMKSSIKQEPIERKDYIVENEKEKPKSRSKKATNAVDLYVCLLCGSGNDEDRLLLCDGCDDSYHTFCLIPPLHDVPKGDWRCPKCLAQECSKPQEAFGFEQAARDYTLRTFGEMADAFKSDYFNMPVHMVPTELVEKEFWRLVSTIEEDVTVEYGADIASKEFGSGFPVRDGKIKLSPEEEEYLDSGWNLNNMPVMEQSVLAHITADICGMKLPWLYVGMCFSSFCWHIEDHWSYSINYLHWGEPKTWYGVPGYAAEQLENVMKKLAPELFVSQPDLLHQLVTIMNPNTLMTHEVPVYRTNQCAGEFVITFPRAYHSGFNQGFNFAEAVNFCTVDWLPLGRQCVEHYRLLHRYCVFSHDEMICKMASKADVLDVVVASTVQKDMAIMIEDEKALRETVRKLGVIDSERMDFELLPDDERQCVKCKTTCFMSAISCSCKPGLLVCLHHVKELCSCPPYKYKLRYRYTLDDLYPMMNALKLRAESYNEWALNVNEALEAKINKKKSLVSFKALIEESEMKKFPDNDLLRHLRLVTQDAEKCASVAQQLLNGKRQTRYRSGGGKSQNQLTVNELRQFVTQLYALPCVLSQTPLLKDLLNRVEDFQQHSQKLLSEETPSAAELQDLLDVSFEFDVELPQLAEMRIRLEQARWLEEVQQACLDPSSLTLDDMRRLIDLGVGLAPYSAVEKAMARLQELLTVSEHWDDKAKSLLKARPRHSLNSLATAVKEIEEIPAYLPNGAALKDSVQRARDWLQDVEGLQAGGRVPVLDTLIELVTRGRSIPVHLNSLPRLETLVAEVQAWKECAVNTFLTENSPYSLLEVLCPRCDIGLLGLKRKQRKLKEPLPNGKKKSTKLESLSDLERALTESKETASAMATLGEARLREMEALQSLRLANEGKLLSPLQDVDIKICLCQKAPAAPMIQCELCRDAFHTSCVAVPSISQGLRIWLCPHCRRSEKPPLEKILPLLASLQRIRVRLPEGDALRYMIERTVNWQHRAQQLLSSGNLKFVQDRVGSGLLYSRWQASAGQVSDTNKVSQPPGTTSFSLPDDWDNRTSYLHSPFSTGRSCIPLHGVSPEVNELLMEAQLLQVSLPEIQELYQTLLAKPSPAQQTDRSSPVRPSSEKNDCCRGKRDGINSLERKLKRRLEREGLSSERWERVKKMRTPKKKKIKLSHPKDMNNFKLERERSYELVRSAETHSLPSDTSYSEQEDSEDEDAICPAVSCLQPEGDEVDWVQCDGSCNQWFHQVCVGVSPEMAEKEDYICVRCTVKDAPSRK
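Inhibition is measured as reduced NADH fluorescence generation from FDH coupling to formaldehyde release. Truncated KDM5BΔAP at 200 nM final acts on H3K4me3 peptide (12.5 µM in substrate mix) in pH 7.5 HEPES buffer with Tween-20, 30 min, room temperature.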
A number is an active result; - = inactive; ? = inconclusive; . = no result shown. Only some compounds are listed: those with a hit (about 2.7% of all), similar ones and a draw of the others.

SMILES	IP6K1 inhibitor	KDM5B inh
O=C(NCCN1CCCCC1)c1ccc(-c2ccc(N3CCCCC3)nc2)cc1	-	28µM
O=C(NC1CC1)c1cc(C2CC2)nc2onc(C3CCNC3)c12 (stereo unspecified)	-	?
COc1cccc(Nc2ncc3c(n2)C(C)(C(=O)NCc2ccc4c(c2)OCO4)CC3)c1 (stereo unspecified)	-	?
CCOC(=O)C(NC(=O)/C=C/c1c(F)cccc1Cl)C(=O)OCC	.	-
CC(C)OC(=O)N(C)Cc1cccc(N2CCN(C(=O)c3c(Cl)cccc3Cl)CC2)c1F	-	.
COc1ccc(N2CCN(C(=O)C3CCN(S(=O)(=O)c4cccs4)CC3)CC2)cc1	-	-
COCCNc1ccc(-c2noc([C@@H]3CCCN3Cc3ccccc3F)n2)cn1	-	?
O=C(c1nnn2cc(-c3ccccc3)[nH]c(=O)c12)N1CCCCCC1	-	?
C[S+](=O)([O-])c1ccc(-c2nc(C(=O)N3CCN(c4ncccn4)CC3)n3ccncc23)cc1	-	?
COc1ccc(-c2cc(C(=O)NCc3cnn(C)c3)c3c(c2)N(C)CCO3)cc1	-	35µM
O=C(N[C@H](C1CCNCC1)C1CC(O)C1)c1ccc2nccnc2c1 (stereo partly specified)	-	?
CC(OC(=O)c1ccc(-n2cnnn2)cc1)C(=O)N1CCc2ccccc21 (stereo unspecified)	.	-
COC[C@@H]1CN(c2cnccn2)C[C@H]1C(=O)NCC1CC1	-	18µM
COCC(=O)N[C@H]1C[C@H]2C(=O)NC[C@@H](CCC(=O)N3CCN(c4ccccn4)CC3)N2C1	-	25.1µM
c1cc(-c2ccco2)cc(-c2nc(C3CCOC3)no2)c1 (stereo unspecified)	-	?
CCOC(=O)c1nn(Cc2ccc(OC)cc2)c2c1CN(C(=O)c1ccc3nc[nH]c3c1)CC2	-	32µM
Cc1nc2cc(NC(=O)c3ccc(CNC(N)=O)cc3)ccc2o1	.	-
COC(=O)CNC(=O)c1nc(-c2cccc(C(F)(F)F)c2)c2cnccn12	-	28.2µM
CCOc1ccccc1C(=O)N[C@@H]1CN(Cc2ccncc2)C[C@H]1CN(C)C	-	?
O=C(NCCC1=CCCCC1)C1CC(=O)N(c2n[nH]c3ccccc23)C1 (stereo unspecified)	-	25µM
Cc1cccc(OCC(=O)N2CCC(Cc3nc(-c4cnccn4)no3)CC2)c1	-	-
O=C(c1ccccc1F)N1CCC2(CC1)CC(=O)N(c1ccccc1)c1ccccc1O2	-	-
Cc1cn2nc(C(=O)N3CCOCC3)cc2c(N(C)Cc2ccccc2)n1	-	?
Cc1cc(C(F)(F)F)nc(SCC(=O)c2ccccc2)n1	.	-
COc1ccc(-c2cc(C(=O)Oc3ccc(F)cc3)no2)cc1	.	-
SMILES	IP6K1 inhibitor	KDM5B inh
CCCn1nc(C)c(-c2cc(C(=O)N3CCc4c(nc5cc(-c6ccccc6)[nH]n5c4=O)C3)[nH]n2)c1C	-	?
COc1nccnc1NC1CCN(C(=O)Cc2cccs2)CC1	-	32µM
CNc1snc(C)c1C(=O)N(C)CCOc1cccc(Cl)c1	.	-
Cc1cc(C)c(CNC(=O)c2cc(-c3ccccc3O)cc3c2OCCN3C)c(=O)[nH]1	-	35µM
Cc1ccc(C)c(S(=O)(=O)N2CCN(C(=O)c3cc4ccc(F)cc4nc3C)CC2)c1	.	-
CNC(=O)C1CCN(C(=O)c2ccc(-c3ccccc3OC)cc2)CC1	-	.
COC(=O)c1ccc(NC(=O)CSc2nc3cc4ccccc4cc3[nH]2)cc1	-	?
CCC(O)c1cc2n(n1)CCN(C(=O)c1ccc(-c3ccccc3)n1C)C2 (stereo unspecified)	-	-
CCOC(=O)Cc1cc(=O)n2[nH]c(NCc3cccc(C)c3)nc2n1	.	-
COc1ccc(F)cc1-c1ccc(CN2CCC(NC(=O)NC(C)C)C2)cc1 (stereo unspecified)	-	.
CN1C(=O)C(c2ccccc2)CC12CCN(C(=O)CN1CCCC1)CC2 (stereo unspecified)	-	25µM
COc1ccc(-c2nc3cc(NC(=O)c4ccccc4Cl)ccc3o2)cc1	.	-
CN(C)C[C@@H]1CN(C)C[C@H]1NC(=O)c1ccccc1C(F)(F)F	-	-
O=C(/C=C/c1ccccc1[N+](=O)[O-])OCCCC(=O)c1ccc(Br)cc1	.	-
CCCCN(CC)C(=O)c1nnn2cc(-c3ccc(Cl)cc3)[nH]c(=O)c12	-	-
Cc1ccc(NC(=O)c2cc3n(n2)CC(c2ccc4c(c2)OCO4)OC3)cc1F (stereo unspecified)	-	22µM
N#Cc1cccnc1-c1ccc(C(=O)N2CCC(NC(=O)Nc3ccc(Cl)cc3)CC2)cc1	-	.
Cc1noc(-c2ccn3c(CNC(=O)c4ccc(C)c(F)c4)nnc3c2)n1	-	3.5µM
O=C(NC1CCCc2c1[nH]c1ccccc21)c1n[nH]c2c1CCCC2 (stereo unspecified)	-	14µM
N#CCCn1cc(C(=O)N2CCCCC2)c(-c2ccc(Cl)cc2)n1	.	-
CC(=O)N1CCN(C(=O)c2nc3cccnc3n(Cc3ccccc3)c2=O)CC1	-	.
Cc1ccccc1C(=O)NCCC1=CCCCC1	.	-
